In ChEMBL document CHEMBL1157539, “Thousands of chemical starting points for antimalarial lead identification” (Nature, 2010):

Columns and labels:
Format in all cases: functional
Plasmodium falciparum [1] = test: GSK_TCMDC: Inhibition of Plasmodium falciparum 3D7 in whole red blood cells, using parasite LDH activity as an index of growth. Test compounds present at 2uM
Plasmodium falciparum [2] = test: GSK_TCMDC: Inhibition of Plasmodium falciparum Dd2 in whole red blood cells, using parasite LDH activity as an index of growth. Test compounds present at 2uM
HepG2 = test: GSK_TCMDC: Percent inhibition of human HepG2 cell line. Test compounds present at 10uM.

Structure (SMILES)	Inhibition (Plasmodium falciparum [1]) [%]	Inhibition (Plasmodium falciparum [2]) [%]	Inhibition (HepG2) [%]
O=C(c1ccc([N+](=O)[O-])o1)N1CCC(Cc2ccc(C(F)(F)F)cc2)CC1	100	99	38
NCc1cccc(-c2ccc3ccnc(N)c3c2)c1	100	96	7
CC(C)C(=O)NC(c1ccc(N(C)C)cc1)c1cc(Cl)c2cccnc2c1O (stereo not given)	87	64	61
CN(C)CCCNC(=O)c1ccccc1Sc1ccccc1C#N.Cl	89	3	11
CS(=O)(=O)CCCNCc1ccc(-c2cc3c(Nc4ccc(OCc5ccccc5)cc4)ncnc3cn2)o1	87	16	10
COC(=O)c1cccc(CNCc2cccc(-c3ccc(-c4nc5ccccc5[nH]4)s3)c2)c1.O=C(O)C(F)(F)F	93	59	0
CC(=O)Nc1ncc(C(=O)Nc2cccc(-c3ccc(-c4nc5cc(C(F)(F)F)ccc5[nH]4)cc3)c2)s1	100	94	83
Cc1cccc2nc(-c3ccc(-c4cccc(CN5CCCC(O)C5)c4)s3)[nH]c12.O=C(O)C(F)(F)F (stereo not given)	95	18	13
COCCN(C(=O)Cc1cccs1)C(C(=O)NCc1ccc(OC)cc1)c1ccc(C(C)C)cc1 (stereo not given)	96	59	0
O=C(Nc1cc(C(F)(F)F)cc(C(F)(F)F)c1)c1cc(Cl)ccc1O [IMD-0354]	90	98	84
NC12CC3CC(CC(C3)C1)C2 [AMANTADINE]	98	0	31
CCOc1ccc2c(=NN=Cc3cc(OC)c(OC)cc3OC)cc(C)[nH]c2c1	100	97	24
O=C(N[C@H]1CCN(Cc2ccc(OCCN3CCCC3)c3ccccc23)C1)c1ccc(Cl)c(Cl)c1.O=C(O)C(F)(F)F	100	51	90
CCOc1ccc(C2CCN(CCCCNC(=O)c3ccc(NC(=O)c4ccc(Cl)cc4)cc3)CC2)c(Cl)c1	100	96	32
Cc1ccc2c(c1)c(-c1ccccc1)c(-c1ccccc1)n2CC(O)CN1CCN(CC=Cc2ccccc2)CC1 (stereo not given)	98	98	0
O=C(/C=C/c1ccc(Cl)c(Cl)c1)N1CCC(CCCN2CCC(c3c[nH]c4ccc(O)cc34)CC2)CC1	100	99	60
Cl.NOCCCCOc1ccc(Br)cc1	99	0	0
O=C(/C=C/c1ccc(Cl)c(Cl)c1)NCCCN1CCC(c2c[nH]c3ccccc23)CC1	90	5	48
COCCCC1C(=O)OC2CCCC21 (stereo not given)	93	85	0
CCCOc1cccc(C(=O)N[C@@H](Cc2ccccc2)[C@H](O)CNCc2ccccc2OC)c1	95	61	11
Clc1ccc2nc(-c3cccnc3)[nH]c2c1	92	97	0
COc1ccc(NC(=O)[C@H](Cc2ccccc2)Nc2cc(C)nc(NCCc3ccccn3)n2)cc1.O=C(O)C(F)(F)F	99	39	0
Nc1c(Cl)cc(C(O)CNCCCCCCCCCc2ccccn2)cc1Cl (stereo not given)	98	83	9
Cl.O=[N+]([O-])c1ccc(-c2nc3cc(C4=NC5CCCCC5N4)ccc3[nH]2)cc1 (stereo not given)	100	30	0
COCCn1ccc2c3c(N)nc(N)nc3ccc21	93	29	43
COc1ccc2[nH]c(C)cc(=NN=Cc3ccccc3)c2c1	80	6	4
COc1ccc(Cn2c(Nc3cccc(C(F)(F)F)c3)nc3cc(C(=O)NCCN4CCCC4)ccc32)cc1Cl	97	54	11
CN(C(=O)/C=C/c1cc(C(F)(F)F)ccc1F)C1CCN(CCCCCNC(=O)/C=C/c2ccc(Cl)c(Cl)c2)CC1	100	68	71
CCC(C)OC(=O)C1=C(C)NC2=C(C(=O)CC(c3ccc(OC)c(OC)c3)C2)C1c1ccc(O)cc1 (stereo not given)	100	97	3
CCCCCc1cc(OC(C)=O)c2c(c1)OC(C)(C)C=C2C1=CCN(Cc2ccccc2)CC1.O=C(O)/C=C/C(=O)O	97	88	14
